Reference: PubChem BioAssay AID1851 (National Center for Advancing Translational Sciences (NCATS), 2009)
Where “and” joins values, the source holds several entries; their conditions need not be identical. Identical values can stand only once. The campaign covered roughly 16,000 compounds. About 5,800 (36%) were called active. Another 23% or so got no clear call; they are omitted. Calls follow the shape of the dose curve; as a rule, active = well fitted curve in the direction sought with a large enough effect; inconclusive = small, poorly fitted or top-dose-only effect, or effect the other way; inactive = no such curve, though single readings can be large or run the other way. Some of the results follow. A structure can be active in one record and inactive in another.

target: Cytochrome P450 2C19 (Homo sapiens) (UniProt P33261); test: Cytochrome panel assay with activity outcomes; conditions: recombinant CYP, pro-luciferin dealkylation, luminescence, p450-cyp2c19; series mostly up to 57.1 µM
Sequence (P33261 whole entry, looked up): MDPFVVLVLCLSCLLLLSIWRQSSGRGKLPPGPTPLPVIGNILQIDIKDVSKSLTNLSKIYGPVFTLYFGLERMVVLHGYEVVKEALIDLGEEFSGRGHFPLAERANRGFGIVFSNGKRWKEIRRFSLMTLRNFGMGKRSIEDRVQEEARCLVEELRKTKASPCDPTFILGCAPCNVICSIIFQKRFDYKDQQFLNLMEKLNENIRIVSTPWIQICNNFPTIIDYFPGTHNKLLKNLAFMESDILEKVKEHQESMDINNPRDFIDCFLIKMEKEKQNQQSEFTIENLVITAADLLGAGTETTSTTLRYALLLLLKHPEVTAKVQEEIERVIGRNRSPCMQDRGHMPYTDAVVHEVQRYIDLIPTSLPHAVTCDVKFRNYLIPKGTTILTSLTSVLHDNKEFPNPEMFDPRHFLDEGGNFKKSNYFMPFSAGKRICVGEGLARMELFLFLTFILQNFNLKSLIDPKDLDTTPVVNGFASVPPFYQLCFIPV
% is scaled to controls: 0 for no effect and ±100 for the full control effect.

Compound	AC50	activity, negative = inhibition
CCCCNC(=O)CCC(=O)Nc1ccc2nc(N3CCOCC3)cc(C)c2c1	25.1 µM (active)	
Cc1ccccc1-c1ccc2ncnc(N3CCN(C)CC3)c2c1	inactive	
NC(=O)c1ncn([C@@H]2O[C@@H](CO)[C@@H](O)[C@H]2O)c1O	inactive	
CCOc1ccc(-n2cc(C(=O)NCc3ccco3)c3cc(OC)c(OC)cc3c2=O)cc1	inactive	
CCN1/C(=C/c2ccc3cccc(C)c3[n+]2CC)Sc2ccccc21	inactive	
COc1ccccc1OC[C@H](O)COC(N)=O	inactive	
Cc1ccccc1C(=O)N1CCc2ccccc2C1	1.41 µM (active)	
CCc1ccc(N/C(SCc2ccccc2C)=C(/C#N)C(=O)NCc2ccco2)cc1	2.82 µM (active)	
CCOC(=O)/C(C#N)=C\c1ccc(OCC(=O)Nc2ccc(C)cc2C)c(OC)c1	2.82 µM (active)	
CCOC(=O)C(CC)(CC)C(=O)/C=C/c1ccc(Br)cc1	2.82 µM (active)	
CCOc1ccccc1C1C(C(N)=O)=C(C)Nc2nc(-c3ccc(OC)cc3)nn21 (stereo not given)	10 µM (active)	
COc1cc(Br)cc2cc(C(=O)NCC3CCCO3)c(=O)oc12 (stereo not given)	0.398 µM (active)	
COCCn1c(=O)c(C)nc2cnc(N(C)C)nc21	inactive	
CCCCn1nnnc1SCC(=O)c1cc(Cl)ccc1OC	0.0708 µM (active)	
Cc1ccc(SCCNC(=O)c2ccccc2)cc1	6.31 µM (active)	
Cc1noc(C)c1C(=O)N1CCC2(CCN(Cc3ccccc3)CC2)CC1	inactive	
CCCN[C@@H](C)C(=O)Nc1ccccc1C	inactive	
CC[C@@]12CCCN3CCc4c(n(c5ccccc45)C(=O)C1)[C@H]32		-19.6% [at 11.4 µM] (inactive)
COc1cccc(C(=O)/C=C/c2ccc(SC)cc2)c1	0.631 µM (active)	
Cc1ccc(-c2nn(-c3ccccc3)cc2CSC(=N)N)cc1	8.91 µM (active)	
Fc1ccc(-c2csc(N3CCC(c4ccccc4)C3)n2)cc1 (stereo not given)	11.2 µM (active)	
COc1ccc(OC)c(S(=O)(=O)N2CCC(C(=O)NCCc3ccccc3)CC2)c1	inactive	
COc1ccc(O)c(/C=N/NC(=O)CSc2nnc(C)n2-c2ccccc2)c1	inactive	
COC(=O)[C@@]1(Cc2ccccc2)[C@H]2c3cc(C(=O)N4CCCC4)n(C)c3C[C@H]2CN1C(=O)c1ccccc1	3.98 µM (active)	

Compound	AC50	activity, negative = inhibition
O=C(/C=C\C=C/c1ccc2c(c1)OCO2)N1CCCCC1	inactive	
c1ccc2nc(C3=NCCN3)ccc2c1	inactive	
CCNc1ncc2nc(-c3ccc(F)cc3)c(=O)n(CCOC)c2n1	inactive	
Cc1cccc(NC(=O)CSc2nc3ccccc3c3nc(CCc4c(C)n[nH]c4C)nn23)c1	7.94 µM (active)	
CCCCn1c(SCC(=O)N2CCCC2)nc2c1c(=O)n(C)c(=O)n2C	inactive	
c1ccc(-n2cnc3cc(NCc4cccs4)ccc32)cc1	2.82 µM (active)	
CCCOc1ccc(N2C(=O)CC(S/C(N)=N/N=C(\C)c3cccs3)C2=O)cc1 (stereo not given)	6.31 µM (active)	
O=C(O)C1CCC(=O)N(C2CC2)C1c1ccccc1 (stereo not given)	inactive	
COc1ccccc1CNCCCCCCNCCCCCCCCNCCCCCCNCc1ccccc1OC	inactive	
Cc1nc2ccccc2n1CC(=O)N/N=C\C=C\c1ccccc1	7.08 µM (active)	
Cc1ccc(-c2cc(C(=O)NN=C3CCCC3)c3ccccc3n2)cc1	28.2 µM (active)	
O=C1CN2CCN(CC2)CC(=O)Nc2ccc(cc2)S(=O)(=O)c2ccc(cc2)NC(=O)CN2CCN(CC2)CC(=O)Nc2ccc(cc2)S(=O)(=O)c2ccc(cc2)N1		-8.07% [at 11.4 µM] (inactive)
COc1ccc(OC)c(-c2cc(C(=O)O)c3cc4ccccc4cc3n2)c1		2.46% [at 11.4 µM] (inactive)
O=C(NC1CCCCC1)C1CC=CCC1C(=O)OCC(Cl)=C(Cl)Cl (stereo not given)	10 µM (active)	
OC[C@H](S)CS		-35.3% [at 11.4 µM] (inactive)
O=[N+]([O-])c1ccc2nc(-c3ccccc3)n(OCc3ccc(Cl)cc3)c2c1	1.58 µM (active)	
C[C@@H](C(=O)Nc1ccc2ccccc2c1)[C@H]1C[C@]1(C)[C@H](NC(=O)OCc1ccccc1)c1ccccc1	1 µM (active)	
CON1C(=O)C(=O)N(OC)C(C)(C)C1C (stereo not given)	inactive	
COc1ncc2nc(-c3cc(F)cc(F)c3)c(=O)n(-c3ccccc3)c2n1	inactive	
C[C@](N)(Cc1ccc(O)c(O)c1)C(=O)O	inactive	
Cc1cc(/C=N\NC(=O)c2cccs2)c(C)n1-c1ccc2ncccc2c1	inactive	
O=C1CSC2(CCN(CCCN3c4ccccc4Sc4ccc(Cl)cc43)CC2)N1		-35% [at 11.4 µM] (inactive)
c1ccc(Nc2ncnc3ccc(-c4ccoc4)cc23)cc1	2 µM (active)	
Cc1cc(NC(=O)CCC(=O)N(CC2CCCO2)C(C(=O)NC2CCCC2)c2cccnc2)no1 (stereo not given)	inactive	

Compound	AC50	activity, negative = inhibition
CSC(=N)N	inactive and 631 nM (active)	
COC(=O)C1CCN(c2cc(=O)n(C3CCCCC3)c(=O)[nH]2)CC1	3.98 µM (active)	
CC(=O)Nc1ccc(NC2=Nc3ccccc3N3C2=Nc2c(c(C)nn2-c2ccccc2)C3c2ccccc2)cc1 (stereo not given)	2 µM (active)	
Nc1ncnc(N(c2ccccc2)C2CCCCC2)c1[N+](=O)[O-]	inactive	
CCOC(=O)c1sc2nc3c(cc2c1N)COC(C)(CC)C3 (stereo not given)	25.1 µM (active)	
Cc1onc(C(=O)/C=C/N(C)C)c1C(=O)Nc1nccs1	inactive	
c1ccc(C[C@@H](Nc2cccnc2)c2ccccc2)cc1	1 µM (active)	
O=C(c1cnccn1)N1CCC2(CCN(Cc3nccs3)CC2)CC1	inactive	
CCOc1cc(CNCCO)c(Cl)cc1OCC(=O)NCCc1ccccc1	4.47 µM (active)	
CN(c1ccc(C(=O)NCC2CCCO2)cc1)S(=O)(=O)c1ccccc1 (stereo not given)	inactive	
COc1ccc(N2C(=O)CSC2c2cccc(F)c2)c(OC)c1 (stereo not given)	11.2 µM (active)	
CCSc1nnc(NC(=O)C(C(F)(F)F)C(F)(F)F)s1	20 µM (active)	
C[C@@](N)(Cc1ccc(O)c(O)c1)C(=O)O	inactive	
C[C@@H](CN1CCC(Cc2ccccc2)CC1)[C@H](O)c1ccc(O)cc1	inactive	
N#CCCn1c(=O)c(CCc2ccccc2)nc2cnc(Oc3ccccc3)nc21	31.6 µM (active)	
O=C(CSc1ccccn1)Nc1nc2ccc(Br)cc2s1	2 µM (active)	
CCOc1ccc(-n2c(SCC(=O)Nc3ccccc3C)n[nH]c2=O)cc1	5.62 µM (active)	
CCOC(=O)C(NC(C)=O)C(=O)O (stereo not given)	inactive	
C[C@@H]1O[C@H](O[C@@H]2[C@@H](Oc3cc(O)c4c(c3)O[C@H](c3ccc(O)cc3)CC4=O)O[C@@H](CO)[C@@H](O)[C@H]2O)[C@@H](O)[C@H](O)[C@@H]1O	inactive	
Cc1noc(C)c1C(=O)N1CCC[C@@]2(CCN(C(=O)Nc3ccccc3)C2)C1	inactive	
N[C@H](C(=O)N[C@@H]1C(=O)N2C(C(=O)O)=C(Cl)CS[C@@H]12)c1ccccc1	inactive	
c1ccc2c(NC3CCNCC3)nc(-c3ccoc3)nc2c1	inactive	
COc1ccccc1CNS(=O)(=O)c1ccc2[nH]cc(C(=O)O)c(=O)c2c1	inactive	
c1ccc(C[n+]2cccc(-c3cc4ccccc4[nH]3)c2)cc1		22.1% [at 11.4 µM] (inactive)

Compound	AC50	activity, negative = inhibition
CCCCN(CC)C(=O)Cc1ccccc1OC	4.47 µM (active)	
O=C(Nc1ccc(N2CCCCC2)cc1)c1cncc(Br)c1	17.8 µM (active)	
COc1cccc(-c2cncnc2NCc2cccs2)c1	0.631 µM (active)	
CCCN(CCC)C(=O)[C@@H](CCC(=O)O)NC(=O)c1ccccc1	inactive	
CN(CCc1ccccn1)c1ccc2c(c1)C(=O)c1ccccc1-2	2.51 µM (active)	
CCC(Sc1nc2n[nH]c(C)c2c(=N)n1-c1cccc(Cl)c1)C(=O)NCCOC (stereo not given)	10 µM (active)	
C=CC(C)(C)c1[nH]c2ccccc2c1C1=C(O)C(=O)C(c2c[nH]c3c(CC=C(C)C)cccc23)=C(O)C1=O	1.26 µM (active)	
Fc1ccc(Nc2ccnc(-c3ccc4c(c3)OCO4)n2)cc1	2 µM (active)	
Clc1ccc(N2CCCCCC2)nn1	inactive	
COCCSc1nnc(NC(=O)C(C)(C)C)s1	inactive	
CC(C)[C@@H](OCc1ccccc1)[C@H](C)/C=N\O[C@@H](C)c1cn([C@H](CO)Cc2ccccc2)nn1		-16.9% [at 11.4 µM] (inactive) and -29.7% [at 11.4 µM] (inactive)
CO/N=C\c1ccc(C(=O)N2[C@H](c3ccc(C)cc3)[C@@H](C)CC[C@H]2C(=O)OC)cc1		-39.6% [at 11.4 µM] (inactive)
COC(=O)c1nn(-c2ccccc2)c(-c2ccccc2)c1C(=O)c1ccccc1	8.91 µM (active)	
Cn1cc(-c2nc3cnc(Oc4ccccc4)nc3n(C)c2=O)c2ccccc21	inactive	
COc1ccc(CCNC(=O)CCN2C(=O)C(C)Oc3ccc(C)cc32)cc1OC (stereo not given)	20 µM (active)	
O=C(Nc1cc2c(oc1=O)CCCC2=O)c1ccc(Cl)cc1	22.4 µM (active)	
CCOC(=O)C1=C(C)NC(C)=C(C(=O)OC)[C@@H]1c1cccc([N+](=O)[O-])c1	0.126 µM (active)	
Cc1ccc(C(=O)NC2CCCCCC2)cc1N1CCCC1=O	inactive	
Cc1nc2ccccc2nc1-c1ccc(N=[N+]([O-])c2ccc(-c3nc4ccccc4nc3C)cc2)cc1		64.3% [at 11.4 µM] (inactive)
Cc1ccc(OC(=O)c2cccc(C(=O)Oc3ccc(C)cn3)n2)nc1	inactive	
FC(F)(F)c1cccc(NC(=S)Nc2cccc(Cl)c2)c1	1.78 µM (active)	
O=C(OCc1nc2ccccc2s1)c1ccc(Br)s1	0.447 µM (active)	
Cc1cc2c(c(=O)o1)[C@H](O)[C@H]1O[C@@H]1C2=O		-43.4% [at 11.4 µM] (inactive)
